For 59 molecules, inhibition results are on record in PubChem BioAssay AID778 (Sanford-Burnham Center for Chemical Genomics, 2007).

Hit rate of the full screen: of about 96,000 compounds, about 20,000 (21%) were called active. The list is a sample of the results. Unmarked numbers belong to inactive results.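 How the source made its calls: active means CYP2C19 inhibition above a set limit at 5 µM in the primary screen (cut at about 50% in these data); inactive means the rest.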

By inhibition is commonly meant the relative decrease from the control value, in per cent.

Chain of Cytochrome P450 2C19 (Homo sapiens) (P33261 whole entry, looked up): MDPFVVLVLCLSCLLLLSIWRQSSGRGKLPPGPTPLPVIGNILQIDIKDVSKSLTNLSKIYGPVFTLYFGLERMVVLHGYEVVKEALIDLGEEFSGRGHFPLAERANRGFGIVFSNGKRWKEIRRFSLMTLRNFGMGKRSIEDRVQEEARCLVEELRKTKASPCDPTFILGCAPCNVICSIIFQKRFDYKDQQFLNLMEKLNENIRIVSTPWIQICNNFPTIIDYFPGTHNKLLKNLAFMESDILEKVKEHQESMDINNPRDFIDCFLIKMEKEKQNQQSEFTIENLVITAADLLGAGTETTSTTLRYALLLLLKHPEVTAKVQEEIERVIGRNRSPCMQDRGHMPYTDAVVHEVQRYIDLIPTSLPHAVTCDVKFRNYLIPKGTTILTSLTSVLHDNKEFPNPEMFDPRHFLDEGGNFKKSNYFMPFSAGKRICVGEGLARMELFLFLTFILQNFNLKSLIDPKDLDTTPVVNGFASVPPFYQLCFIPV

The assay concerns the target Cytochrome P450 2C19 (Homo sapiens) (UniProt P33261). The experiment in a line: blockers of cytochrome P450 2C19 activity – biochemical, luminescence, ADME assay, primary screen (AID 778).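 Further: plate controls were negative control wells for no effect and 2.5 mM tranylcypromine positive control for full effect.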 The settings on record: CYP2C19 Supersomes, luciferin-H EGE luminescence, 30 min; at 5 µM; hits give high values.
On to `Cc1csc(NC(=O)NC2(C(F)(F)F)Oc3ccccc3O2)n1`, for which the inhibition is -13.3%. As for `O=C(Nc1ccccc1)c1nnsc1S(=O)(=O)c1ccc(Cl)cc1`, the figure is 19.5%; as for `FC(F)(F)c1cnc(Oc2ccccc2-c2nnc(-c3ccc(Cl)cc3)o2)c(Cl)c1`, 66.1% (active). On to `CCOC(=O)N1CCN(Cc2nc(N)nc(Nc3ccc(C)cc3)n2)CC1`, for which the inhibition is 36.2%. The figure for `C=CCn1c(SCCOc2ccc(OC)cc2)nnc1C(NC(=O)c1ccc(OC)cc1)C(C)C` (centres undefined) is 35.4%. As for `COC(=O)c1cn(CC(=O)NCc2cccs2)c2ccccc12`, the inhibition was 71.1% (active). As for `C=CCn1c(SCC(=O)c2ccc(Br)cc2)nnc1C(C)NC(=O)Cc1ccc(OC)cc1` (centres undefined), the figure is 11.6%. As for `CCOc1ccccc1NC(=O)C1CCN(S(=O)(=O)c2c(C)nn(C)c2C)CC1`, the figure is 44.7%; as for `Cc1ccc(-c2noc(CSc3nnc(-c4ccccc4)n3C)n2)cc1`, 88.2% (active); as for `Cc1nc2nc(CSc3nc4ccccc4s3)cc(=O)n2[nH]1`, -9.6%. As for `CC(=NCc1ccco1)c1c(C(F)(F)F)[nH]n(-c2nc3ccccc3s2)c1=O`, the figure is 28.3%.

In the case of `Cc1cc(C)nc(N2C(=O)CC(Cc3ccccc3)C2=O)n1` (centres undefined), the inhibition was 15.5%. The figure for `Cc1ccc(N)cc1-n1c(C)ccc1C` is 23.2%; for `CC(=O)NC1(c2cccc(F)c2)CCN(CC(=O)NC(C)C)CC1` it is 3.9%; for `CC(=O)NC(C)(C)C1CC=C(C)/C(=N\O)C1` (centres undefined) it is 2.5%. As for `COc1ccc(-c2nc3ccccc3n2CCC(C)C)cc1OC`, the figure is 61.3% (active); as for `Cc1ccc(CNC(=O)CCNS(=O)(=O)c2cccc3nonc23)cc1`, 15.9%. The figure for `COc1ccc2[nH]c3c(=O)n(Cc4ccco4)cnc3c2c1` is 21.8%; for `CCCCCCn1c(CN2CCCC(C)C2)nc2c1c(=O)n(C)c(=O)n2C` (centres undefined) it is 2.2%. On to `CCCNC(=O)c1c(N)n(-c2ccc(S(N)(=O)=O)cc2)c2nc3ccccc3nc12`, for which the inhibition is -13.2%. The figure for `O=C(Oc1ccc([N+](=O)[O-])cc1)c1ccc2ccccc2n1` is 0%; for `Cc1ccc2oc(=O)c3cnn(CC(=O)N4CCN(c5ccccn5)CC4)c3c2c1` it is 10.9%; for `CC1Cc2ccccc2N1C(=O)Cn1cnc2ccccc2c1=O` (centres undefined) it is 9.8%.

On to `CSCCC(NC(N)=O)C(=O)N(C)CC(=O)Nc1ccc(C)cc1` (centres undefined), for which the inhibition is 3.3%.

Turning to `CCOC(=O)C1Sc2[nH]c(=O)sc2C(c2ccc(Cl)cc2)C1C(=O)OCC` (centres undefined), the inhibition was 24.6%. The figure for `CCC(c1nnnn1C1CCCC1)N1CCN(C(=O)c2ccco2)CC1` (centres undefined) is 61.3% (active); for `O=C(CSc1nc2ccccc2[nH]1)c1cccs1` it is 42.5%. As for `Cc1ccc(Nc2nc(-c3sc(NC(=O)c4ccccc4)nc3C)cs2)cc1`, the figure is 17.1%; as for `COc1ccc(N2CCN(C(=O)CSc3nnc4ncccn34)CC2)cc1`, 29.2%; as for `Cc1no[n+]([O-])c1COc1ccccc1/C=C1\NC(=S)NC1=O`, 20.6%. The figure for `NC(=NC(=O)c1ccccc1)N1CCOCC1` is 12%.

Regarding `Cc1nc([N+](=O)[O-])nn1C12CC3CC(CC(Br)(C3)C1)C2`, the inhibition was 15.2%. The figure for `CC1CC(C)CN(S(=O)(=O)c2cccc(C(=O)N3C(=O)c4cccc(N)c4C3=O)c2)C1` (centres undefined) is 5.9%; for `O=C(Nc1ccc(Cl)c(Cl)c1)N1CC=C(c2ccccc2)CC1` it is 28.4%; for `COc1ccc(CCn2c(NCCCN3CCOCC3)nc3c2c(=O)[nH]c(=O)n3C)cc1` it is 25.2%. The figure for `CCC1=C/C(=C\c2ccc3c(c2)OCO3)C(=O)S1` is 43.8%; for `O=S(=O)(CCc1nc2ccccc2o1)c1ccc(Cl)cc1` it is 30.1%. For the molecule `COc1ccc(/C(O)=C2\C(=O)C(=O)N(Cc3ccco3)C2c2ccc(OC)cc2OC)cc1` (centres undefined), the inhibition was 3.4%.

`CCN(Cc1ccccc1)C(=O)CSc1nc(C)cc2c1C(=O)OC2`: the inhibition was 72.3% (active).

Take `O=C(COc1ccccc1)NCCc1nc2ccccc2[nH]1`: the inhibition was 65.9% (active). The figure for `CCC1CCCCN1CCNC(=O)c1[nH]c(C)c(C(C)=O)c1C` (centres undefined) is 2.4%; for `COc1ccc(OC)c(C(=O)c2coc3ccc(OC)cc23)c1` it is 89.7% (active); for `N#Cc1cc([N+](=O)[O-])ccc1Oc1cccc(/C=N/NC(=O)c2ccc(Cl)cc2)c1` it is 41.8%. As for `N#Cc1c(N)n(CCOC(=O)c2ccc(Cl)cc2)c2nc3ccccc3nc12`, the figure is 29.4%; as for `Cc1occc1C(=O)NNC(=S)NCC(C)C`, 74.6% (active). For `CCOC(=O)c1sc(NC(=O)C(CC)Sc2nccn2C)nc1C` (centres undefined), the inhibition is 28%. The figure for `Cc1cccc2c(=O)n3c(nc12)CCCCC3` is 28.1%; for `O=C(NCCc1ccccc1)c1ccc(NC2=NC3CS(=O)(=O)CC3S2)cc1` (centres undefined) it is 5%; for `O=C(Nc1nc(-c2ccc3c(c2)OCO3)cs1)c1ccncc1` it is 63.2% (active).

With `CCC(=O)Nc1ccc(C(=O)CSc2nnc(CNc3ccc(Cl)cc3)o2)cc1OC`, the inhibition was 11%. In the case of `CCC(C)NC(=O)c1c(N)n(/N=C/c2cccs2)c2nc3ccccc3nc12` (centres undefined), the inhibition is 13.8%. With `CSCCC(NC(=O)c1ccco1)C(=O)OCC(=O)Nc1ncc(Cl)c(C)c1Cl` (centres undefined), the inhibition was 12.9%. `Cc1ccc(CCNC(=O)C2CCN(S(=O)(=O)N3CCCC3)CC2)cc1`: the inhibition was 12.2%. The figure for `CN(C)CCCNc1c2c(c(C#N)c3nc4ccccc4n13)CCC2` is 0%; for `O=C(CSc1ccc(/C=N/NC(=O)c2cccc(F)c2)o1)Nc1ccccc1` it is 17.1%; for `COCCCn1c(SCc2cccc(OC)c2)nc2cc(OC)c(OC)cc2c1=N` it is 53.4% (active). Turning to `CN(C)C(CNC(=O)CCCOc1ccccc1)c1ccco1` (centres undefined), the inhibition was 84.2% (active). The figure for `CCN(CC)CCNC(=O)C1c2ccccc2C(=O)N(C)C1c1cn(C)c2ccccc12` (centres undefined) is -5.9%; for `O=C(Nc1ccccc1)O/N=C1\CCCCC1c1ccc([N+](=O)[O-])cc1[N+](=O)[O-]` (centres undefined) it is 36.8%.
